The list is not random: actives were taken first. Their share in the collection is about 4.7%.
TRHR enhancer: allosterically enhances the human TRH receptor; P34981; enhancement, % at 2 µM; TRHR cells, fluo-8 calcium fluorescence, EC20 TRH enhancement; 360,000 compounds, 0.66% hits; in the data active = enhancement above about 30%
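Enhancer read-out: after compound pinning and an initial kinetic agonist-mode read, an EC20 of TRH (10 nM final) was injected and fluo-8 calcium signal (Ex 480/Em 530) followed at 1 s/cycle for 100 cycles in TRHR-expressing cells.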
D1 ag: human D1 receptor agonism | HEK293 T-REx D1 cells, calcium flux, agonist mode | activation, % at 2 µM | 360,000 compounds, 1% hits
Target sequence (P21728 whole entry, looked up): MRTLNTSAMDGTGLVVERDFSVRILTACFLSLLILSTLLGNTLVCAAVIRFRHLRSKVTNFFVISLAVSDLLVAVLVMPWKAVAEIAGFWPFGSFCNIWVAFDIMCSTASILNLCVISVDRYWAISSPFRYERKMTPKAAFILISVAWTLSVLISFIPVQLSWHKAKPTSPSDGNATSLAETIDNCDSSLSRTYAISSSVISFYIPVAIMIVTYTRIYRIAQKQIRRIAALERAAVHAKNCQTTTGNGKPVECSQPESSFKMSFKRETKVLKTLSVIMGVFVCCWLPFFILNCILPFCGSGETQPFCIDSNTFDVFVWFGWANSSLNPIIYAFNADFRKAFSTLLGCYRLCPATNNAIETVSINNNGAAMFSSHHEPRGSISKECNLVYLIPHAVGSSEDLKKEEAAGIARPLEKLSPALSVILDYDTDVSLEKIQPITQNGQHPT
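Inducible HEK293 T-REx D1 cells, force-coupled to calcium signalling, were plated at 4000 cells/well with tetracycline and held overnight at 30 C. After no-wash calcium dye loading, compound-evoked calcium rise over 180 s flagged agonists.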
TRHR ag: agonists of human TRH receptor; P34981; TRHR cells, calcium flux fluo-8, FDSS agonist mode; activation, % at 2 µM; 360,000 compounds, 0.18% hits; AID 493084
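TRHR-expressing cells, plated overnight in medium with 10% serum, were loaded with fluo-8 calcium dye at room temperature. After a 10 s baseline, library compound was pin-added and calcium release was recorded kinetically (ex 480/em 530) as agonist response.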
D1 antag: antagonists of human D1 dopamine receptor. HEK293 TREx D1 cells, calcium flux, dopamine EC80; stronger effect = lower value. activity change, negative = inhibition, % at 10 µM. 360,000 compounds, 3.2% hits; in the data active = activity change below about -30%
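Tetracycline-induced HEK293 T-REx cells with force-coupled D1 receptor were loaded with a no-wash calcium dye. Compound was added after a 10 s baseline and read kinetically for 180 s; EC80 dopamine was then added and calcium flux followed another 180 s.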
D1 potentiator: human D1 dopamine receptor positive modulation | P21728 | HEK293 TREx D1 cells, calcium flux, dopamine EC20 potentiation | potentiation, % at 10 µM | 360,000 compounds, 0.036% hits | AID 504651; in the data active = potentiation above about 30%
Hits are given with their value; – = inactive; · = not tested or not shown. Cut-off read from the data, not from the text of the source, unless noted: active = activation above about 30%; inactive = the rest.

SMILES	TRHR enhancer	D1 ag	TRHR ag	D1 antag	D1 potentiator
O=C(Cn1cnc2ccccc2c1=O)c1ccc2ccccc2c1	–	–	–	–	–
COc1cc2c(cc1OC)C(COc1cccc(C(F)(F)F)c1)NCC2 (stereo unspecified)	–	32	–	–	–
O=C(COc1ccc([N+](=O)[O-])cc1)NNC(=O)c1cccs1	–	–	–	–	–
O=C(C1=C[C@@H](c2ccccc2)C[C@@H](OCCCCO)O1)N1CCOCC1	–	–	–	-37	–
CC(=O)c1ccc(NC(=O)Cn2ncc3c(C)n(Cc4ccc(F)cc4)c(C)c3c2=O)cc1	–	–	–	–	–
Cc1ccc(C(=O)N2CCN(c3ccc(NC(=O)c4cccnc4)cc3)CC2)cc1	–	–	–	-31	–
CC(=O)c1cccc(NC(=O)CSc2nc3c(=O)n(C)c(=O)n(C)c3n2C)c1	34	–	–	·	–
O=C(Cn1cc(SCc2c(F)cccc2Cl)c2ccccc21)N1CCCCC1	–	–	–	–	–
CCCCCCCCNC(C)C(O)c1ccc(SC(C)C)cc1 (stereo unspecified)	–	50	–	–	–
c1ccc(-c2cc(-c3nn4c(-c5ccco5)nnc4s3)c3ccccc3n2)cc1	–	–	–	–	–
COCCNC(=O)C(c1ccc(C)o1)N(Cc1ccc(OC)cc1)C(=O)Cn1nnc2ccccc21 (stereo unspecified)	–	56	–	–	–
COc1ccc2nc(N3CCCC3)c(C#N)cc2c1	–	40.9	–	–	–
COc1ccc(Nc2cc(C)c3cc(NC(=O)COc4cccc(C)c4)ccc3n2)cc1	–	–	–	–	–
CC1=C(C(=O)NCc2ccc(Cl)cc2)C2(CCCCCC2)OC1=O	–	45	–	–	–
COc1ccccc1CNC(=O)C1CCN(c2nc3ccc(Cl)cc3[nH]2)CC1	–	–	–	-74	–
COc1ccc(C(=O)O)cc1NCc1cccnc1	–	–	–	–	–
COC(=O)[C@H](C)NC(=O)NCc1ccccc1	–	–	–	–	–
CC(C)Cc1nnc(NC(=O)Cc2ccc([N+](=O)[O-])cc2)s1	–	31.2	–	–	–
CC(C)c1ccc(/C=C/C(=O)Nc2nn[nH]n2)cc1	–	–	–	-30.6	–
COc1ccc(OCCOC(=O)c2cc(S(=O)(=O)N3CCOCC3)c(Cl)cc2Cl)cc1	–	–	–	–	–
COc1cc(C(=O)OCC(=O)N2CCCC2)cc(OC)c1OC	–	–	–	-42	–
COc1ccc(/C=C2\Oc3cc(OC(=O)N4CCOCC4)ccc3C2=O)cc1	–	–	–	–	–
Cc1ccc2cc(CN(Cc3cccs3)Cc3nnnn3C(C)(C)C)c3nnnn3c2c1	32	–	–	–	–
COc1ccc(NC(=O)Cn2nnc(C(=O)Nc3ccccc3C)c2N)cc1	–	–	–	-64	–
Clc1cc2c(c(CSc3nc4ccccc4n4cccc34)c1)OCOC2	–	–	–	-47	–
SMILES	TRHR enhancer	D1 ag	TRHR ag	D1 antag	D1 potentiator
CCOc1ccc(/C=C/c2nc(C#N)c(NC3CCCCC3)o2)cc1	–	–	–	-38	–
O=C(O)c1cccc(N2C(=O)C3C4C=CC(C4=C(c4ccccc4)c4ccccc4)C3C2=O)c1 (stereo unspecified)	–	–	–	–	–
CCOc1ccc(S(=O)(=O)Nc2nc3ccccc3nc2-n2ccc(=NC(=O)c3ccccc3C)cc2)cc1	–	61.5	–	–	–
O=S1(=O)CCOCCN1Cc1ccc(Cl)cc1Cl	–	–	–	–	–
COc1ccc(CNC(=O)c2ccc(-c3nc(CSc4ccccc4)c(C)o3)cc2)cc1	–	–	–	–	–
Cc1ccc(C(=O)N2CCC(N3CCN(Cc4ccc(F)cc4)C(=O)C3=O)CC2)cc1	–	–	–	–	–
COc1ccc(NC(=O)C2=CC(c3ccc(C)cc3)=NS(=O)(=O)N2C)cc1	–	–	–	-33	–
COc1ccc(OCC2NCCc3cc(OC)c(OC)cc32)cc1 (stereo unspecified)	–	–	–	–	–
COc1ccc(-n2c(=O)c3sc4ccccc4c3n(CC(=O)Nc3ccccc3F)c2=O)cc1	–	–	–	–	–
CC1(C)CNC(=O)c2sc(NC(=O)c3ccccc3Cl)nc2C1	–	–	–	–	–
N#Cc1ccccc1NC(=O)C(=O)NCCc1csc2nc(-c3cccc(F)c3)nn12	–	–	–	–	–
COc1ccc(S(=O)(=O)c2c(Nc3cccc(C)c3C)sc(C(=O)c3ccccc3)c2N)cc1	–	37.9	–	–	–
